In publication PMC6664820, “Novel natural and synthetic inhibitors of solute carriers SGLT1 and SGLT2” (Pharmacology Research & Perspectives, 2019):
The whole screen tested about 1,900 compounds, of which about 40 (2%) showed an effect of 50% or more. This is one part of a sample in which strong results are shown more often than they occur.

target: human SGLT1 (hSGLT1) (human, UniProt P13866); assay: primary screen, percent of control activity; higher = less effect of the substance; set-up: single well; conditions: 50 µM
Description: Two days before the assay, CHO‐wild type and CHO‐hSGLT1 cells were seeded in maintenance medium at 25 000 cells/well in clear‐bottom black 96‐well cell culture plates. Before the assay, cells were washed 3 times with 150 μL/well D‐glucose free DMEM with 0.3% (w/v) BSA. Library compounds at 50 μmol/L (singlicate) prepared in D‐glucose free DMEM with 160 μmol/L 1‐NBD‐glucose and 0.3% (w/v) BSA and negative controls (triplicate) were added at 100 μL/well and placed in a humidified incubator at 37°C with 5% CO2 for 90 minutes. Next, cells were washed 3 times with DMEM with 0.3% (w/v) BSA (150 μL/well). Care was taken to remove all medium after the last wash. Finally, 1‐NBD‐glucose was extracted from the cells by adding 10 μL/well isopropanol and orbital shaking for 5 minutes at 600 rpm, followed by incubation in the dark for 30 minutes. Fluorescence was measured on a Tecan Infinite M200 Microplate Reader (Tecan, Männedorf, Switzerland) with excitation at 445 nm and emission at 525 nm. The amount of 1‐NBD‐glucose taken up by the CHO‐wild type or CHO‐hSGLT1 cells in the presence or absence of test compounds was interpolated from 1‐NBD‐glucose calibration standards. The background uptake by CHO‐wild type was subtracted from the uptake by CHO‐hSGLT1. Background corrected uptake with test compound was expressed as a percentage of corrected uptake without test compound.

human SGLT1 (hSGLT1), sequence (P13866 whole entry, looked up): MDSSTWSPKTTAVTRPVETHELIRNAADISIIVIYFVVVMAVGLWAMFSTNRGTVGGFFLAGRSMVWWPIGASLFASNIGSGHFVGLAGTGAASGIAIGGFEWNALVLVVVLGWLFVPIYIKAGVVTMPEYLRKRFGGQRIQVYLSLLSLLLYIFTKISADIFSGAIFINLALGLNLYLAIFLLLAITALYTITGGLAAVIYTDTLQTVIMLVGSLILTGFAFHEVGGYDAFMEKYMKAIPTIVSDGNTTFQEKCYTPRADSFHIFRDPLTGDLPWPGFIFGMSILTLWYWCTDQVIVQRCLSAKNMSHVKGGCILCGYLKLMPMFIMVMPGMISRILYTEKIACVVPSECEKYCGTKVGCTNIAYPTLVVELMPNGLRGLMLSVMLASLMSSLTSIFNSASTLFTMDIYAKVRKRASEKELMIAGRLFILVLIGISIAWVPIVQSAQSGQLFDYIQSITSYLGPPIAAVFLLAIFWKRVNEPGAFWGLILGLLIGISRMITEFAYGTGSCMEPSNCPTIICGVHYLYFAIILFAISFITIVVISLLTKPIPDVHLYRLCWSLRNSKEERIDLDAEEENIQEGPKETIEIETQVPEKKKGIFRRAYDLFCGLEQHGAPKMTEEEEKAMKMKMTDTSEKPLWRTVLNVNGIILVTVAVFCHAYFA

Row | Compound | NORMALIZED SGLT1 ACTIVITY (%)
1 | C[n+]1c2cc(N)ccc2cc2ccc(N)cc21.[Cl-] | 169%
2 | CN1CCN(CCCN2c3ccccc3Sc3ccc(C(F)(F)F)cc32)CC1.Cl.Cl | 61%
3 | CCCCCCCCCCCCCCCCOP(=O)([O-])OCC[N+](C)(C)C | 79%
4 | C[C@H]1O[C@@H](O[C@H]2[C@@H](O)C[C@H](O[C@H]3[C@@H](O)C[C@H](O[C@H]4CC[C@@]5(C)[C@H](CC[C@@H]6[C@@H]5CC[C@]5(C)[C@@H](C7=CC(=O)OC7)CC[C@]65O)C4)O[C@@H]3C)O[C@@H]2C)C[C@H](O)[C@@H]1O | 111%
5 | Cl.Cl.NNCc1cccc(O)c1 | 149%
6 | N[C@H](C(=O)O)[C@@H]1CC(Cl)=NO1 | 89%
7 | COc1c2ccoc2cc2oc(C)cc(=O)c12 | 165%
8 | COC(=O)c1c(OC)cc2c(c1C)Oc1c(Cl)c(O)c(Cl)c(C)c1C(=O)O2 | 520%
9 | CCCc1ncc(C[n+]2ccccc2C)c(N)n1.Cl.[Cl-] | 87%
10 | CC(=O)Oc1ccccc1C(=O)O | 112%
11 | Cc1cccc(CN2CCN(C(c3ccccc3)c3ccc(Cl)cc3)CC2)c1.Cl.Cl (stereo not drawn) | 133%
12 | CC(=O)O[C@@](C)(CCC=C(C)C)C1CC=C(C)CC1 (stereo partly drawn) | 112%
13 | CC(C)=CCOc1c2occc2cc2ccc(=O)oc12 | 161%
14 | CCOP(=S)(OCC)Oc1cc(C)nc(C(C)C)n1 | 107%
15 | CC1(C)S[C@@H]2[C@H](NC(=O)Cc3ccccc3)C(=O)N2[C@H]1C(=O)[O-].[K+] | 115%
16 | O=C1CCCC2C3CC(CN12)[C@@H]1CCCCN1C3.[O-][Cl+3]([O-])([O-])O (stereo partly drawn) | 97%
17 | O=C1CN(/N=C/c2ccc([N+](=O)[O-])o2)C(=O)N1 | 159%
18 | OC[C@H]1O[C@@H](n2cnc3c(NCc4ccco4)ncnc32)[C@H](O)[C@@H]1O | 142%
19 | CC[C@@H](CO)NCCN[C@@H](CC)CO.Cl.Cl | 90%
20 | OCCN1CCN(CCCN2c3ccccc3Sc3ccc(Cl)cc32)CC1 | 17%
21 | CC(CN(C)C)CN1c2ccccc2Sc2ccccc21.O=C(O)C(O)C(O)C(=O)O (stereo not drawn) | 45%
22 | CCCn1c(=O)c2nc(C3CCCC3)[nH]c2n(CCC)c1=O | 180%

Row | Compound | NORMALIZED SGLT1 ACTIVITY (%)
23 | O=C(O)Cc1nn(Cc2ccc(Br)cc2F)c(=O)c2ccccc12 | 180%
24 | CCCCCCCCCCCCCCCCCC(=O)O.CC[C@H]1OC(=O)[C@H](C)[C@@H](O[C@H]2C[C@@](C)(OC)[C@@H](O)[C@H](C)O2)[C@H](C)[C@@H](O[C@@H]2O[C@H](C)C[C@H](N(C)C)[C@H]2O)[C@](C)(O)C[C@@H](C)C(=O)[C@H](C)[C@@H](O)[C@]1(C)O | 106%
25 | CCS(=O)(=O)CCn1c([N+](=O)[O-])cnc1C | 123%
26 | CC(COc1ccccc1)N(CCCl)Cc1ccccc1.Cl (stereo not drawn) | 35%
27 | COc1ccc2c(c1)OC/C(=C/c1ccc(O)c(O)c1)C2=O | 249%
28 | Oc1c(Br)cc(Br)c2cccnc12 | 50%
29 | CN(C)CC/C=C1\c2ccccc2Sc2ccc(Cl)cc21.Cl | 87%
30 | CC(C)=CCC[C@](C)(O)C1CC=C(C)CC1 (stereo partly drawn) | 99%
31 | Cl.OC(CCN1CCCC1)(c1ccccc1)C1CCCCC1 (stereo not drawn) | 45%
32 | COC(=O)[C@]1(C)CCC[C@]2(C)c3ccc(C(C)C)cc3C(=O)CC12 (stereo partly drawn) | 89%
33 | CCCCc1nc(Cl)c(CO)n1Cc1ccc(-c2ccccc2-c2nnn[nH]2)cc1 | 249%
34 | O=C(O[C@@H]1Cc2c(O)cc(O)cc2O[C@@H]1c1cc(O)c(O)c(O)c1-c1c([C@H]2Oc3cc(O)cc(O)c3C[C@H]2OC(=O)c2cc(O)c(O)c(O)c2)cc(O)c(O)c1O)c1cc(O)c(O)c(O)c1 | 99%
35 | Cl.Cl.NCCc1c[nH]cn1 | 140%
36 | C[N+](C)(C)CCO.[Cl-] | 97%
37 | CNC[C@@H](O)c1ccc(O)c(O)c1.O=C(O)C(O)C(O)C(=O)O | 105%
38 | CC(=O)Oc1ccc(/C=C/c2cc(OC(C)=O)cc(OC(C)=O)c2)cc1 | 222%
39 | Clc1ccc(C(c2ccc(Cl)cc2)C(Cl)(Cl)Cl)cc1 | 86%
40 | CC(=O)O[C@@H]1CC[C@@]2(C)C(CC[C@]3(C)C2CC=C2C4CC(C)(C)CC[C@]4(C(=O)O)CC[C@]23C)C1(C)C (stereo partly drawn) | 141%
41 | COc1cc2c(cc1OC)C1C(=O)c3c(O)cc4c(c3OC1CO2)C=CC(C)(C)O4 (stereo not drawn) | 283%
42 | COC(=O)[C@H]1[C@H]2C[C@H]3c4[nH]c5cc(OC)ccc5c4CCN3C[C@H]2C[C@@H](OC(=O)c2cc(OC)c(OC)c(OC)c2)[C@@H]1OC | 345%
43 | C[C@@H]1C(=O)O[C@H]2[C@H]1CC[C@@]1(C)C=CC(=O)[C@@]3(C)O[C@@]213 | 96%
44 | CC1=CC(=O)C2=C(C)CC[C@@H]3[C@H](OC(=O)[C@H]3C)[C@@H]12 | 109%

Row | Compound | NORMALIZED SGLT1 ACTIVITY (%)
45 | CC(C)COCC(CN(Cc1ccccc1)c1ccccc1)N1CCCC1.Cl (stereo not drawn) | 48%
46 | CC(=O)O[C@H]1CC[C@@]2(C)C(CC[C@]3(C)C2C(=O)C=C2C4[C@@H](C)[C@H](C)CC[C@]4(C(=O)O)CC[C@]23C)C1(C)C (stereo partly drawn) | 37%
47 | COc1cc(O)cc(/C=C/c2ccccc2)c1 | 494%
48 | ClC1=C(Cl)C2(Cl)C3C4C=CC(C4)C3C1(Cl)C2(Cl)Cl (stereo not drawn) | 96%
49 | C/C=C(\C)C(=O)O[C@@H]1c2c(ccc3ccc(=O)oc23)OC(C)(C)[C@@H]1OC(C)=O | 5%
50 | CC1(C)C(=O)C=C[C@@]2(C)C1=C(O)C(=O)[C@]1(C)C2CC[C@@]2(C)[C@H](c3ccoc3)C[C@H]3O[C@]321 (stereo partly drawn) | 45%
51 | CC(=O)OCC1=C(C(=O)[O-])N2C(=O)[C@@H](NC(=O)Cc3cccs3)[C@H]2SC1.[Na+] | 140%
52 | O=C(O)c1cc(O)ccc1O | 145%
53 | O=C(O)c1cc(O)c2ccccc2n1 | 97%
54 | COc1cccc(OC)c1OCCNCC1COc2ccccc2O1.Cl (stereo not drawn) | 72%
55 | CC(=O)[O][Hg][c]1ccccc1 | 4%
56 | COC(=O)CC1C(C)(C)C(OC(C)=O)[C@@H]2[C@@H](OC(C)=O)[C@]34O[C@@]2(O)[C@]1(C)C3CC[C@]1(C)C4=CC(=O)O[C@H]1c1ccoc1 (stereo partly drawn) | 94%
57 | Oc1c(Cl)cc(Cl)c2cccnc12 | 48%
58 | C=Cc1c(C)c2[n]3c1C=c1c(C)c(CC)c4[n]1[Cu]31[n]3c(c(C)c5c3C(=c3c(CCC(=O)[O-])c(C)c([n]31)=C2)C(C(=O)[O-])C5=O)C=4.[Na+].[Na+] (stereo not drawn) | 94%
59 | O=C([O-])CF.[Na+] | 96%
60 | COc1cc2ccc(=O)oc2c(O)c1O | 142%
61 | CC(=O)OCC(=O)[C@H]1CC[C@H]2[C@@H]3CCC4=CC(=O)CC[C@]4(C)[C@H]3CC[C@]12C | 114%
62 | C#CCN(C)Cc1ccccc1.Cl | 134%
63 | CC(=O)[C@H]1CCC2C3CCC4=CC(=O)CC[C@]4(C)C3CC[C@@]21C (stereo partly drawn) | 38%
64 | O=C(CCCN1CCN(c2ccccn2)CC1)c1ccc(F)cc1 | 111%
65 | CN(Cc1cc(Br)cc(Br)c1N)C1CCCCC1.Cl | 44%
66 | C[C@]12CCC(=O)C=C1CCC1C2CC[C@@]2(C)C1CC[C@@H]2O (stereo partly drawn) | 98%
